Test results: the supplement of paper PMC9948646
A number with no mark means an inactive call.

tested on: gramicidin D channels in DC22:1PC lipid vesicles (bilayer-modifying potency); experiment: initial Tl+ fluorescence quench rate relative to no-drug control (NormRate, gramicidin monomer-dimer shift) (ratio (fold of control)); higher = stronger bilayer-modifying effect (equilibrium shifted toward conducting dimers), active = 1.5 or more; conditions: 10 µM; lipid concentration 50 µM; temperature: 25 °C
Experimental: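 Stopped-flow fluorescence quench assay: ANTS-loaded DC22:1PC large unilamellar vesicles doped with gramicidin D (1:2000), 50 µM lipid, equilibrated 10 min with 10 µM drug (0.1% DMSO), mixed with Tl+ quench buffer at 25°C. Initial quench rate (Tl+ influx) was fitted with a modified stretched exponential and normalised to the no-drug control rate (NormRate); duplicates from two independent LUV preparations (triplicates for 7 drugs).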

Question: With `CO/C=C(/C(=O)OC)c1ccccc1Oc1cc(Oc2ccccc2C#N)ncn1` as the compound, how does the “initial Tl+ fluorescence quench rate” value read?
Answer: 1.05

Question: How did the “initial Tl+ fluorescence quench rate” value turn out when `CO/N=C(\C(=O)OC)c1ccccc1CO/N=C(\C)c1cccc(C(F)(F)F)c1` was run?
Answer: 1.36

Question: How did the “initial Tl+ fluorescence quench rate” value turn out when `CC1(C)OB(O)c2ccc(C3=NO[C@@](c4cc(Cl)c(F)c(Cl)c4)(C(F)(F)F)C3)cc21` was run?
Answer: 4.11 (active)

Question: `Cc1cc(C2=NO[C@@](c3cc(Cl)c(F)c(Cl)c3)(C(F)(F)F)C2)ccc1C(=O)NCc1ccc2c(c1)C(C)(C)OB2O` was tested. Which “initial Tl+ fluorescence quench rate” value did it give?
Answer: 4.21 (active)

Question: Which “initial Tl+ fluorescence quench rate” value does the source give for `O=C1O[C@@H](CO)CN1c1cc(F)c(C2=CCN(Cc3ccccc3)CC2)c(F)c1` here?
Answer: 1.13

Question: Which “initial Tl+ fluorescence quench rate” value does the source give for `CCc1nn(C)c(C(=O)NCc2ccc(Oc3ccc(C)cc3)cc2)c1Cl` here?
Answer: 2.89 (active)

Question: How did the “initial Tl+ fluorescence quench rate” value turn out when `Cc1nn(C)c(C)c1NS(=O)(=O)c1c(Cl)cc(-c2ccnc(N3CCNCC3)c2)cc1Cl` was run?
Answer: 1.38

Question: For `O=C1O[C@@H](COc2ccon2)CN1c1cc(F)c(C2=CCN(Cc3ccccc3)CC2)c(F)c1`, which “initial Tl+ fluorescence quench rate” value is on record?
Answer: 1.31

Question: Which “initial Tl+ fluorescence quench rate” value does the source give for `Nc1c2c(nc3sc4c(c13)CCCC4)CCCC2` here?
Answer: 1.07

Question: With `CC(C)(C)[C@@H](O)[C@H](Oc1ccc(-c2ccccc2)cc1)n1cncn1` as the compound, how does the “initial Tl+ fluorescence quench rate” value read?
Answer: 2.39 (active)

Question: For `Cc1nn(Cc2ccccc2)c(Cl)c1C(=O)NC1CCCCCC1`, which “initial Tl+ fluorescence quench rate” value is on record?
Answer: 1.1

Question: For `C[C@@H]1CO[C@](Cn2cncn2)(c2ccc(Oc3ccc(Cl)cc3)cc2Cl)O1`, which “initial Tl+ fluorescence quench rate” value is on record?
Answer: 2.49 (active)

Question: For `Cc1cccc(C(=O)Nc2ccnc(N(C)C3CCN(CC(C)C)CC3)c2)c1`, which “initial Tl+ fluorescence quench rate” value is on record?
Answer: 1.12

Question: How did the “initial Tl+ fluorescence quench rate” value turn out when `CO[C@@H]1CN(c2ccc(C#C[C@@]3(O)CN4CCC3CC4)c(Cc3ccccc3)n2)C[C@H]1O` was run?
Answer: 1.06
